Source: PubChem BioAssay (National Center for Advancing Translational Sciences (NCATS))
Rows were chosen to be rich in hits. Some 3.3% of all compounds tested hit in one or more screens of this group.
AmpC inh detg: qHTS Inhibitors of AmpC Beta-Lactamase (assay with detergent). P00811. AmpC hydrolysis of nitrocefin, absorbance 480 nm, 0.01% Triton. Potency, µM (top dose mostly 114 µM), for inactives: at the top dose activity change, negative = inhibition, most hits filed as inhibitors. hit rate 0.041% among 370,000. AID 485294, 2010;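 further: 0% = no-compound wells and -100% = no-enzyme wells; nearly all actives have a fitted effect of over 25% in size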
Target sequence (P00811 whole entry, looked up): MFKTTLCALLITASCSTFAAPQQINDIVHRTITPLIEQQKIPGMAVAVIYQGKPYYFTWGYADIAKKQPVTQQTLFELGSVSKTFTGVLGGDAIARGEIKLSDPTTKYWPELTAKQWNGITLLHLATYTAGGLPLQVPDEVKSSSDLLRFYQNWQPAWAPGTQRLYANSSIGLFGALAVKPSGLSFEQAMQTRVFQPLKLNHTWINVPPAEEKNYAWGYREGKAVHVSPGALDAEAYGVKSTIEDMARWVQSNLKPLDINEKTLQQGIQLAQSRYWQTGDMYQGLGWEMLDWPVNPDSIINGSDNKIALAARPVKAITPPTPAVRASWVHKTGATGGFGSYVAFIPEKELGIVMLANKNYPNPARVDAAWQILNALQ
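AmpC (5.3 nM in the dispensed reagent) in 20 mM phosphate pH 7.0 with 0.01% (detergent screen) or 0.0001% Triton X-100 was preincubated with compounds for 15 min at room temperature. Nitrocefin was then added from an 800 uM solution, and hydrolysis was followed at 480 nm.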
AmpC inh no detg: qHTS Inhibitors of AmpC Beta-Lactamase (assay without detergent). P00811. AmpC nitrocefin hydrolysis, absorbance 480 nm, 0.0001% Triton. Potency, µM (doses to about 57.1 µM), for inactives: top-dose activity change, negative = inhibition, actives largely listed as inhibitors. hit rate 0.52% among 330,000. AID 485341, 2010;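 further: plate controls were no compound for no effect and no enzyme for full effect; nearly all actives have a fitted effect of over 20% in size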
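20 mM phosphate pH 7.0 + 0.01% (detergent screen) or 0.0001% Triton X-100; 5.3 nM AmpC reagent; cpd preinc 15 min RT; nitrocefin (800 uM stock) to start; A480 q20 s × 4 min; Activity was normalised to no-enzyme and no-compound control wells.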
Sm TGR inh: qHTS Assay for the Inhibitors of Schistosoma Mansoni Peroxiredoxins. Schistosoma mansoni thioredoxin glutathione reductase (TGR), Q962Y6. purified TGR, DTNB reduction, TNB absorbance 405 nm. Potency, µM (top dose mostly 114 µM), for inactives: top-dose activity change, negative = inhibition, usual class: inhibitors. hit rate 3% among 360,000. AID 485364, 2010; further: nearly all actives have a fitted effect of over 60% in size
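Kinetic colorimetric format: TGR-catalysed, NADPH-driven DTNB reduction monitored via TNB absorbance. Enzyme dispensed at 20 nM; compound exposure 15 min at room temperature before reaction start.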
The depositor's hits bear a star; [ ] = remark or other dose. The call rests on the fitted dose curve; in most records, active means well fitted curve in the direction sought with a large enough effect; inconclusive means small, poorly fitted or top-dose-only effect, or another doubt; inactive means no such curve, though single readings can be large; an effect the other way counts as inactive or inconclusive. Unless noted, on the % scale 0 is the no-effect control and ±100 the full control effect; potency means the concentration at half of the fitted maximal effect.

What do the screens show for `Cc1nnc(N2CCN(c3cccc(C(F)(F)F)c3)CC2)c2c1nnn2Cc1ccccc1`?
AmpC inh detg: 14%; Sm TGR inh: 13%

What do the screens show for `COc1cc(/C=C/C(=O)c2c(O)cc(C)oc2=O)cc(OC)c1O`?
AmpC inh detg: -9%; AmpC inh no detg: 0%; Sm TGR inh: 100µM*

Results for O=C(CCc1nc2ccccc2[nH]1)NCc1ccc2c(c1)OCO2 ?
AmpC inh detg: inconclusive; AmpC inh no detg: -2%; Sm TGR inh: -12%

How did CCN1CCN(C(c2cccc(F)c2)c2c(O)cc(C)n(CCOC)c2=O)CC1 (stereo not drawn) do in these assays?
AmpC inh detg: -6%; Sm TGR inh: 4µM*

How did N=C1S/C(=C\c2ccco2)C(=O)N1c1nccs1 do in these assays?
AmpC inh detg: 2%; AmpC inh no detg: -43%; Sm TGR inh: 22µM*

How did Cc1ccc(CNC(=O)CCN2C(=O)C(C)Oc3ccc(C)cc32)cc1 (stereo not drawn) do in these assays?
AmpC inh detg: -9%; Sm TGR inh: -7%

Results for CC(C)c1ccc(N2C(=O)CSC23C(=O)N(Cc2ccccc2)c2ccccc23)cc1 (stereo not drawn) ?
AmpC inh detg: 18%; Sm TGR inh: 2%

Results for Cc1occc1C(=O)N/N=C/C1=C(N2CCOCC2)C(=C\c2ccc(Cl)cc2Cl)/CC1 ?
AmpC inh detg: -3%; AmpC inh no detg: -44%; Sm TGR inh: -12%

Results for CCN1CCN(C(c2ccccc2)c2c(O)cc(C)n(CCOC)c2=O)CC1 (stereo not drawn) ?
AmpC inh detg: 0%; Sm TGR inh: 4µM*

Results for Cc1c(C(=O)Nc2cccc(C(F)(F)F)c2)oc2ccc3c(c12)C(=O)CC(C)(C)O3 ?
AmpC inh detg: 13%; Sm TGR inh: -1%

Results for COc1ccc(CC(=O)NCc2ccc3c(c2)CCN3C(=O)c2ccccc2)cc1OC ?
AmpC inh detg: 9%; Sm TGR inh: -3%

Results for CC1=NNC(=O)C1C(c1cccc(O)c1)C(C#N)C#N (stereo not drawn) ?
AmpC inh detg: -9%; AmpC inh no detg: -18%; Sm TGR inh: 2%

What do the screens show for `COc1ccc(/C=C2\N=C(C)OC2=O)cc1[N+](=O)[O-]`?
AmpC inh detg: 6%; AmpC inh no detg: -15%; Sm TGR inh: 10µM*

Results for Cc1nnc(NC(=O)c2nc(S(=O)(=O)Cc3ccccc3)ncc2Cl)s1 ?
AmpC inh detg: 8%; AmpC inh no detg: -35%; Sm TGR inh: 22µM*

How did COc1cccc(C2SCC(=O)N2c2ccc(Cl)cc2)c1OC (stereo not drawn) do in these assays?
AmpC inh detg: 1%; AmpC inh no detg: -3%; Sm TGR inh: 4%

Results for COc1ccc(S(=O)(=O)Cc2ccc(C(=O)N3CCCC3)o2)cc1 ?
AmpC inh detg: -6%; AmpC inh no detg: 5%; Sm TGR inh: 45µM*

Results for CC(=O)N1CCCc2cc(S(=O)(=O)N(C)CC(=O)Nc3cccc(Cl)c3C)ccc21 ?
AmpC inh detg: -4%; Sm TGR inh: 4%

Results for CCOc1ccc(Nc2oc(/C=C/c3cccc(OC)c3)nc2C#N)cc1 ?
AmpC inh detg: -7%; Sm TGR inh: 0%

What do the screens show for `O=C(CS(=O)(=O)c1ccccc1)N1CCCCCC1`?
AmpC inh detg: -1%; AmpC inh no detg: -12%; Sm TGR inh: -19%

How did COCc1n[nH]c(=S)n1-c1ccccc1 do in these assays?
AmpC inh detg: inconclusive; AmpC inh no detg: -9%; Sm TGR inh: 1%

What do the screens show for `COC(=O)c1ccc(CN(Cc2ccc(OC)c(OC)c2)S(=O)(=O)c2ccc(F)c(C(=O)Nc3cc(C)ccc3C)c2)cc1`?
AmpC inh detg: 9%; Sm TGR inh: -1%

What do the screens show for `Cc1ccc(Cl)cc1NC(=O)c1sc2nc(C)c(C)c(C)c2c1N`?
AmpC inh detg: 0%; Sm TGR inh: -8%

How did O=C(COCc1cc(-c2cccs2)on1)N1CCN(c2ccccc2)CC1 do in these assays?
AmpC inh detg: -1%; Sm TGR inh: 0%

Results for O=C(COC(=O)c1ccc([N+](=O)[O-])o1)Nc1nc2ccccc2s1 ?
AmpC inh detg: -11%; AmpC inh no detg: -34%; Sm TGR inh: 28µM*

What do the screens show for `O=C(O)CCc1ccc(-c2ccccc2)n1CC1CCCO1` (stereo not drawn)?
AmpC inh detg: -13%; AmpC inh no detg: -14%; Sm TGR inh: 0%

How did COc1ccc(-n2ccnc2CN2CCN(C3CCCC3)C(CCO)C2)cc1 (stereo not drawn) do in these assays?
AmpC inh detg: 5%; AmpC inh no detg: 3%; Sm TGR inh: 25µM*
